# Rows were chosen to be rich in hits. Some 13% of all compounds tested hit in one or more screens of this group.
# WT yeast gro inh = growth inhibition of WT yeast, mitochondrial fusion screen; mitochondrial fusion phenotypic screen, WT strain; inhibition, % at 10 µM; hit rate 2.1% among 190,000; in the data active means inhibition above about 58%; tested in S. cerevisiae
# RAM inhibit = inhibitors of the yeast RAM network; inhibition, % at 50 µM; hit rate 1.8% among 190,000; AID 868; S. cerevisiae dse1pr::URA3 reporter, 5-FOA growth OD615, 2 d; analog-sensitive cbk1-as2 kinase mutant strain;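 active means inhibition above a set limit, 3 SD over mean compound inhibition, cut at about 8.4% in these data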;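 further: 0% = DMSO-only wells with no growth and 100% = 10 µM 1-NA-PP1 full growth; inhibition rescues growth on 5-FOA so higher OD means more RAM inhibition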
# L major viab = inhibitors of Leishmania major promastigote growth. Leishmania major promastigotes, resazurin fluorescence viability. inhibition, % at 10 µM. hit rate 9% among 200,000. AID 1063; in the data active means inhibition above about 50%;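 further: promastigotes grown with compound for 44 hours at 28 °C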
# CHOP inhibitor = blocks CHOP induction under ER stress; CHO-K1 CHOP-promoter luciferase, tunicamycin-induced, 15-18 h; inhibition, % at 10 µM; hit rate 3.8% among 220,000;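 active means compounds that reduced the stress-induced luciferase reporter signal by more than about 70% of percent inhibition, limit read from the data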;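 further: 0% = tunicamycin plus vehicle and 100% = wells without tunicamycin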
# * = called active by the depositor; . = no result shown.
SMILES,WT yeast gro inh,RAM inhibit,L major viab,CHOP inhibitor
Cc1ccc(NC(=O)NC2CCCCC2)cc1Cl,13,0,4,31
CCOc1ccc(NC(=O)C2CCC(CNc3c(N4CCC(C)CC4)c(=O)c3=O)CC2)cc1 (stereo unspecified),.,.,.,12
Nc1ncnc2c1nc(SCCO)n2Cc1ccccc1,2,0,1,10
CC(C)C[C@H](NC(=O)c1[nH]cnc1C(=O)Nc1ccc(CNC(=O)OC(C)(C)C)cc1)C(=O)OC(C)(C)C,.,.,.,84*
CC(C)(C)/C(O)=C/c1nc2ccccc2[nH]c1=O,-17,3,-5,16
CN(C(=S)Nc1cccnc1)c1ccc(O)cc1,-9,1,1,2
O=C(N/N=C\c1cc(Br)ccc1O)c1ccc(S(=O)(=O)N2CCCCC2)cc1,-4,3,98*,59
COC(=O)c1ccc(CN2CCN(Cc3ccccc3)C(CCO)C2)cc1 (stereo unspecified),2,2,26,3
O=C(CSc1nc(-c2ccccc2)nc2c1Cc1ccccc1O2)Nc1ccc(C(=O)O)cc1,-7,2,-11,77*
COC(=O)CSc1nc2ccccn2c(=O)c1C=O,10,5,-7,3
CC(C)c1ccc(NC(=O)N2CCCC2C(=O)Nc2ccc(-n3cnnn3)cc2)cc1 (stereo unspecified),0,0,66*,4
Cc1ccc(C2=Nc3ccccc3N(C(=O)c3ccccc3)C(C)C2)cc1 (stereo unspecified),-7,2,10,29
Cc1cc(NC(=O)c2cc(-c3ccccc3)on2)n(-c2ccccc2)n1,-6,7,-9,76*
Cc1ccc(C)c(Nc2ncccc2C(=O)NCc2cccs2)c1,64*,1,7,45
CC(=O)CC(C)(C)NC(C)=S,.,.,.,10
O=C1c2cccc3c(N4CCOCC4)c([N+](=O)[O-])cc(c23)C(=O)N1c1cccc2ccccc12,9,5,11,22
Cc1cc(N/N=C/c2ccc(O)cc2O)nc(-n2nc(C)cc2C)n1,1,1,100*,-14
O=C1CC(C(F)(F)C(F)(F)C(F)(F)F)=Nc2ccccc2N1,16,1,-3,10
COc1cccc(OCCNc2cc(N3CCCCC3)ccc2[N+](=O)[O-])c1,-24,10*,2,46
CCn1c(=O)c2cc(C(=O)NC(C)C)sc2c2ccccc21,.,.,.,-55
OCCCNC(=S)Nc1ccc(Br)cc1Cl,.,.,.,3
CC(=O)Nc1ccc(Sc2ncnc3scc(-c4ccccc4)c23)cc1,79*,5,1,46
COC(=O)c1c(N2C(=O)CC(Sc3ccccc3C(=O)O)C2=O)sc2c1CCCC2 (stereo unspecified),13,5,-8,-1
CC(C)(CNC(=O)c1ccc([N+](=O)[O-])c(Cl)c1)CNC(=O)c1ccc([N+](=O)[O-])c(Cl)c1,48,3,88*,21
COc1cc(/C=C/C(=O)O)cc(S(=O)(=O)Nc2ccccc2Oc2ccccc2)c1OC,.,.,.,-4
SMILES,WT yeast gro inh,RAM inhibit,L major viab,CHOP inhibitor
CCOC(=O)N1CCN(c2ncnc3c2[nH]c2ccc(OC)cc23)CC1,-5,3,7,28
CCC1Oc2ccc(C)cc2N(Cc2cccc(C)c2)C1=O (stereo unspecified),24,3,19,96*
CC1=CC(=O)N(c2ccc(C)cc2)C1c1ccc(Cl)cc1 (stereo unspecified),26,0,61*,13
CCc1ccccc1NC(=O)COc1cccc2ccc(C)nc12,12,3,-1,21
CC(=O)c1cccc(CN2CCCC(CCC(=O)NCc3ccc(C)o3)C2)c1 (stereo unspecified),-11,-1,20,10
COC1=C(Nc2ccc(OC)cc2)C(=O)c2ccccc2C1=O,11,4,69*,2
CCOc1ccccc1NC(=O)CN(c1cc(C)cc(C)c1)S(=O)(=O)c1c(C)noc1C,15,2,-2,72*
COC(=O)C(CC(C)C)N1CCC(=O)c2ccccc2S1(=O)=O (stereo unspecified),.,.,.,8
NC(=O)C1CCN(S(=O)(=O)Cc2ccccc2Cl)CC1,-11,0,-5,-28
COc1ccc(-n2cc(-c3ccc(Br)cc3)[nH]c2=S)cc1,-14,9.6*,5,-36
Cc1ccccc1OCC(O)CN1CCN(CC(O)COc2ccccc2C)CC1 (stereo unspecified),0,2,63*,2
CCOC(=O)c1c(NC(=O)c2cccs2)sc(C)c1CC,4,11*,0,58
O=C(Cn1ncc(Cl)c(Cl)c1=O)NC1CCS(=O)(=O)C1 (stereo unspecified),.,.,.,43
CC(=O)Nc1ccc(S(=O)(=O)N2CCc3ccccc3C2)cc1,2,3,-7,-2
CCOc1ccccc1NC(=O)C(OC(=O)c1ccc(O)cc1)c1ccccc1 (stereo unspecified),77*,5,7,38
N#Cc1cccc(NC(=O)NCCc2c[nH]c3ccccc23)c1,7,1,90*,21
CCc1ccc(C(=O)CN2C(=O)NC(C)(CCc3ccccc3)C2=O)cc1 (stereo unspecified),12,5,-8,39
Cc1snnc1C(=O)NC(=S)Nc1ccccc1,.,.,.,7
C=CCNc1ncnc2c1[nH]c1ccccc12,10,1,67*,-5
COc1ccc(C)cc1NC(=S)NC(C)c1ccc(OC)c(OC)c1 (stereo unspecified),64*,3,54*,10
Cc1ccsc1C(=O)Nc1nnc(-c2ccco2)o1,2,-1,88*,.
COc1cc(/C=N/NC(=O)CC2(C)OCCCO2)ccc1OCc1ccccc1,-8,-1,2,40
CC(=O)c1ccc(NC(=O)COc2ccc3c(c2)OCO3)cc1,-1,3,8,-16
COCCn1c(SCC(=O)Nc2ccc(OC)cc2)nc2c(oc3ccccc32)c1=O,-5,2,12,48
CCCCC(CC)C(=O)Nc1ncc([N+](=O)[O-])s1 (stereo unspecified),52,-1,59*,57
O=C(Nc1ccc(Cl)cc1)N1CCCN(c2ccc(C(F)(F)F)cc2[N+](=O)[O-])CC1,.,.,.,21
O=S(=O)(Nc1ccccc1N1CCCCC1)c1ccc(F)cc1F,9,2,17,9
Brc1ccc(OCCCCCN2CCOCC2)cc1,21,2,98*,4
O=C(COC(=O)c1cc(-c2cccs2)nc2ccccc12)NCc1ccco1,5,8,-6,32
Cn1ncc(N=Cc2c(O)ccc3ccccc23)c1C(=O)Nc1cccc(Cl)c1,-6,3,10,76*

# High-throughput results as filed in PubChem.
